Test results: the supplement of paper PMC7726561
Whole data set: some 1,100 sequences, median “thermal melting temperature (Tm) of peptide-HLA complex” near 58, cut for the lowest 2% near 42. This is one part of a sample in which the lowest values are shown more often than they occur.

Target: HLA-A*02:01
Test: thermal melting temperature (Tm) of peptide-HLA complex; higher = more thermostable pHLA complex
Settings: C1R-A*02:01
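Note: lysates heated 10 min at 37–73 °C, complexes pulled down with pan-HLA I antibody, peptide signal by DIA-MS relative to 37 °C, Tm where half the complex is unfolded.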

Row | Sequence | thermal melting temperature
1 | FLIPIYHQV | 62.7 °C
2 | FLNPDEVHAI | 59.9 °C
3 | NLYEEWTQV | 59.9 °C
4 | IIADMDKWTV | 54.6 °C
5 | ALFPAPLAQI | 62.7 °C
6 | FLNKEITSV | 59.6 °C
7 | ALERLLPQV | 59.2 °C
8 | FMQHDVQEL | 41.6 °C
9 | YLPDIIKDQKA | 55.4 °C
10 | RQIEYYFSV | 61.3 °C
11 | VLADQEVRL | 58.4 °C
12 | ALSKEGIVAL | 59.5 °C
13 | FILANEHNV | 40.8 °C
14 | SLLDPVPEV | 62.5 °C
15 | SVTSEGIKAV | 46 °C
16 | LLPSEGIVHL | 41.3 °C
17 | TIPEAFRGV | 46.3 °C
18 | KLLDIPGLEV | 61.3 °C

Row | Sequence | thermal melting temperature
19 | YLLTESSKL | 55.2 °C
20 | VMLDVPIRL | 55.9 °C
21 | RIIDTVAQV | 60.6 °C
22 | SLLPFLKAV | 61.9 °C
23 | RLAEVGQYEQV | 56.3 °C
24 | SLDAKEIYL | 50.5 °C
25 | ALMPVLNQV | 58.7 °C
26 | KMDEVLYSI | 59 °C
27 | FLEPVNPRL | 55.3 °C
28 | VLADALKSI | 58.9 °C
29 | NVIERLQEA | 57.2 °C
30 | ILTEAIKAA | 59.3 °C
31 | KLGDFGLLV | 60.4 °C
32 | FLDITNPKAV | 40.7 °C
33 | ILANDGVLLAA | 59.6 °C
34 | RIADGLPVAV | 41 °C
35 | KLFNEFIQL | 57.8 °C
36 | SLLDGHFVL | 40.1 °C
